In PubChem BioAssay (EPA / NIEHS):
Inconclusive results are not listed. Activity calls are given as the source filed them. Rule for the calls, unless noted: active = hit-call score of the fitted dose curve at least 0.9, where 1 is the maximum; inconclusive = response in the unintended direction; inactive = score below 0.9.

Tests used:
[1] = read-out: Intercellular Adhesion Molecule 1 (ICAM1), ICAM1 (gene 3383); assay: BSK_3C_ICAM1: BioMAP Diversity Plus: 3C Assay for Intercellular Adhesion Molecule 1 (ICAM1) Biomarker Activity (AID 2283003; active = hit-call score of the fitted dose curve at least 0.9, where 1 is the maximum; inactive = score below 0.9); settings: primary human endothelial cells (HUVEC); actives raise or lower the signal
Outline: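 Human vascular endothelial primary cells, 3C conditions, 24 h treatment. ICAM-1 by ELISA.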

[2] = BSK_3C_Proliferation: Cell Proliferation Assessment in the BioMAP Diversity Plus: 3C Assay (AID 2283006; active = hit-call score of the fitted dose curve at least 0.9, where 1 is the maximum; inactive = score below 0.9;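 for AC50: potency may reflect either rise or fall in cell number versus DMSO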); settings: primary human endothelial cells (HUVEC)
Outline: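 Proliferation of human vascular endothelial primary cells after 48 h dosing, quantified as SRB-stained protein at 560 nm relative to DMSO.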

[3] = target: Peroxisome proliferator-activated receptor gamma (Homo sapiens) (UniProt P37231); assay: ATG_PPARg_TRANS: Attagene TRANS-FACTORIAL HepG2 Assay for human Peroxisome Proliferator-activated Receptor-gamma (PPARg) (AID 2283007)
Chain of Peroxisome proliferator-activated receptor gamma (Homo sapiens) (P37231 whole entry, looked up): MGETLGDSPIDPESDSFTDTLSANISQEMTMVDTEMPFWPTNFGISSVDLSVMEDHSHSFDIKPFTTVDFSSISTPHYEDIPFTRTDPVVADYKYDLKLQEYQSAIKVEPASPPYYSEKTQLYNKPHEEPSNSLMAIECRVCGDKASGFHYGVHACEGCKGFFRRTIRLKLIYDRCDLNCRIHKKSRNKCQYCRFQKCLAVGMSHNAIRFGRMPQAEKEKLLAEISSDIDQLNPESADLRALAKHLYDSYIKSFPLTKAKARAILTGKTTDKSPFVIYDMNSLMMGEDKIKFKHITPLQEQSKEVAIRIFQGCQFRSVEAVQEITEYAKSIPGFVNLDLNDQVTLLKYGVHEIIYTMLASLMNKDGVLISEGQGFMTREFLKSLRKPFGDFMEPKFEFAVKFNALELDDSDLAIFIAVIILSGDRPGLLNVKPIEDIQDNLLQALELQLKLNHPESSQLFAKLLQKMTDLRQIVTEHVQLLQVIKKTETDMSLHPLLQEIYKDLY
Outline: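 Twenty-four hours after chemical dosing of transiently transfected HepG2 cells, isolated RNA was converted to cDNA, reporter sequences amplified and 6-FAM-labelled, then HpaI-digested and analysed by capillary electrophoresis. Signal increase against DMSO was fitted.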

[4] = target: Nuclear receptor subfamily 1 group I member 2 (Homo sapiens) (UniProt O75469); assay: ATG_PXR_TRANS: Attagene TRANS-FACTORIAL HepG2 Assay for human Pregnane X Receptor (PXR) (AID 2283008)
Chain of Nuclear receptor subfamily 1 group I member 2 (Homo sapiens) (O75469 whole entry, looked up, the tested form may be a part): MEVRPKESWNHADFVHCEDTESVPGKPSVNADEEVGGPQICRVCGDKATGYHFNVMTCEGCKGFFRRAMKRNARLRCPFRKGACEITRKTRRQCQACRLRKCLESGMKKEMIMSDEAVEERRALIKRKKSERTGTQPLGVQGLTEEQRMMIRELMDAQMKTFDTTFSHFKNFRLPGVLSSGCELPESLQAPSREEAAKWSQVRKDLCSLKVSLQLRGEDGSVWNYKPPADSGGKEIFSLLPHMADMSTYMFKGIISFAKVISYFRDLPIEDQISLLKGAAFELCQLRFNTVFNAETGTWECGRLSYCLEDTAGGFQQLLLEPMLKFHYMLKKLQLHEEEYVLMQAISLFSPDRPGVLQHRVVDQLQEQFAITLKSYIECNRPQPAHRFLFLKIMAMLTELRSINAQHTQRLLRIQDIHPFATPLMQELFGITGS
Outline: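 HepG2 cells transiently transfected with multiple reporter units, here a PXR-GAL4 chimera driving a GAL4-UAS reporter; 24 h compound exposure. Reporter mRNA measured by RT-PCR, FAM labelling and capillary electrophoresis; gain of signal fitted against DMSO baseline.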

[5] = target: human Retinoic Acid Receptor gamma (RARg), RARG (gene 5916) (UniProt P13631); assay: ATG_RARg_TRANS: Attagene TRANS-FACTORIAL HepG2 Assay for human Retinoic Acid Receptor gamma (RARg) (AID 2283009)
Chain of human Retinoic Acid Receptor gamma (RARg), RARG (gene 5916) (P13631 whole entry, looked up, the tested form may be a part): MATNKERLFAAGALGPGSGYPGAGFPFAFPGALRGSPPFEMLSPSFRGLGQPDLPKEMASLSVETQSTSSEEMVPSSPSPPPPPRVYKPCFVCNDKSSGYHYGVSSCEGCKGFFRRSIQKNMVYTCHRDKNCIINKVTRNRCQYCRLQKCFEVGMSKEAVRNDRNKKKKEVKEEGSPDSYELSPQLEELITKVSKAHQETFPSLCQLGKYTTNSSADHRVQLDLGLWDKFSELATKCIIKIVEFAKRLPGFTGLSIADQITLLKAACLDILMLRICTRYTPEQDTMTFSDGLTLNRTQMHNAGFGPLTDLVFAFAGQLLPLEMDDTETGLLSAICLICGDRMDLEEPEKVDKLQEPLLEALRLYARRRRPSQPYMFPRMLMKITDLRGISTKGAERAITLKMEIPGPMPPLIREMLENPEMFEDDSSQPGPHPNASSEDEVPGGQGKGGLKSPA
Outline: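 HepG2, RARg-GAL4 TRANS system, 24 h exposure; reporter mRNA by RT-PCR + CE fluorescence; increase over DMSO.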

[6] = target: Retinoic acid receptor alpha (Homo sapiens) (UniProt P10276); assay: ATG_RARa_TRANS: Attagene TRANS-FACTORIAL HepG2 Assay for human Retinoic Acid Receptor alpha (RARa) (AID 2283005)
Chain of Retinoic acid receptor alpha (Homo sapiens) (P10276 whole entry, looked up, the tested form may be a part): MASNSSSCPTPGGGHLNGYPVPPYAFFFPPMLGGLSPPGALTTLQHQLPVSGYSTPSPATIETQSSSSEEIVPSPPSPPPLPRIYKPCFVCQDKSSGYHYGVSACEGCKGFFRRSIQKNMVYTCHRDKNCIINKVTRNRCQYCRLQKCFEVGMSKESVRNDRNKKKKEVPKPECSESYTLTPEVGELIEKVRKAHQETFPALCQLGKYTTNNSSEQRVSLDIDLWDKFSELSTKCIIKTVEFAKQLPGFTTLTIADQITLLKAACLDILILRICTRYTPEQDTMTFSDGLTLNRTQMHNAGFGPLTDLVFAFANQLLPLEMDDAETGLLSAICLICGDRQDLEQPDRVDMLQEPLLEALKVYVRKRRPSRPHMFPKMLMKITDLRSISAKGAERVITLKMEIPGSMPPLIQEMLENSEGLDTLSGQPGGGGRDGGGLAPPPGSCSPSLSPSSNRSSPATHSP
Outline: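 Reporter transcripts, measured by RT-PCR with fluorescent labeling and capillary electrophoresis after 24 h dosing, reflect activity of an exogenous human RARa–GAL4 fusion in transiently transfected HepG2. Fitted for increase relative to DMSO.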

[7] = target: human Peroxisome Proliferator-activated Receptor delta (PPARd), PPARD (gene 5467) (UniProt Q03181); assay: ATG_PPARd_TRANS: Attagene TRANS-FACTORIAL HepG2 Assay for human Peroxisome Proliferator-activated Receptor delta (PPARd) (AID 2283002)
Chain of human Peroxisome Proliferator-activated Receptor delta (PPARd), PPARD (gene 5467) (Q03181 whole entry, looked up, the tested form may be a part): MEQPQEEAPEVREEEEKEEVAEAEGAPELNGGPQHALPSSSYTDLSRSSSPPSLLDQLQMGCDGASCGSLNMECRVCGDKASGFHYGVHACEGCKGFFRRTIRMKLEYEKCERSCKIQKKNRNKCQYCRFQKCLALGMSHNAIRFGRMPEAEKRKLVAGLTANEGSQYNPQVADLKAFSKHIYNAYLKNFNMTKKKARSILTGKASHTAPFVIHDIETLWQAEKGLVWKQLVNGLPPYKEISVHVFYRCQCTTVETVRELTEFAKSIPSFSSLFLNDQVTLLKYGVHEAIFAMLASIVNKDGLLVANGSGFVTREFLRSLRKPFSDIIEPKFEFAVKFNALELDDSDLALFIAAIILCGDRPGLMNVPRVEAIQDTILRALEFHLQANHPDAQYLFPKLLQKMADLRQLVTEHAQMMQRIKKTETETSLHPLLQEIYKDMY
Outline: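 Transient HepG2 transfection (multiple GAL4-UAS RTUs, chimeric receptor-Gal4); 24 h dosing; total RNA → oligo(dT) RT → PCR → 6-FAM primer extension → HpaI cut → CE. Positive direction vs DMSO.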

[8] = target: human RAR-related Orphan Receptor beta (RORb), RORB (gene 6096) (UniProt Q92753); assay: ATG_RORb_TRANS: Attagene TRANS-FACTORIAL HepG2 Assay for human RAR-related Orphan Receptor beta (RORb) (AID 2283010)
Chain of human RAR-related Orphan Receptor beta (RORb), RORB (gene 6096) (Q92753 whole entry, looked up, the tested form may be a part): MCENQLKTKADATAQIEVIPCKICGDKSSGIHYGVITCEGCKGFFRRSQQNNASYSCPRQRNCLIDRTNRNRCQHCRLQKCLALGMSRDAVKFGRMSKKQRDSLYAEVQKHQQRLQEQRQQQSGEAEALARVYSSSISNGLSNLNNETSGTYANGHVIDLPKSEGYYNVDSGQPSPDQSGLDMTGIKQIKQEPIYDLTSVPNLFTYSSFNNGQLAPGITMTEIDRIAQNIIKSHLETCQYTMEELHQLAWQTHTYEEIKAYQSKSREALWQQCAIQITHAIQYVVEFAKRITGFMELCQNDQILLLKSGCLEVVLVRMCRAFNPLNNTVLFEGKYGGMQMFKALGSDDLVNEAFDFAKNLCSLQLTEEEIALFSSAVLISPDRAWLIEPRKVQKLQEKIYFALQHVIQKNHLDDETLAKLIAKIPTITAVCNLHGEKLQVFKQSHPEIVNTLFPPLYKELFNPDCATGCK
Outline: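 In this TRANS-format test, human HepG2 cells express chimeric NR-Gal4 fusion proteins driving GAL4-UAS reporters. After 24 h dosing, reporter transcripts are measured by fluorescent RT-PCR/capillary electrophoresis, with DMSO as negative control.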

[9] = target: human Retinoic Acid Receptor beta (RARb), RARB (gene 5915) (UniProt P10826); assay: ATG_RARb_TRANS: Attagene TRANS-FACTORIAL HepG2 Assay for human Retinoic Acid Receptor beta (AID 2283004)
Chain of human Retinoic Acid Receptor beta (RARb), RARB (gene 5915) (P10826 whole entry, looked up, the tested form may be a part): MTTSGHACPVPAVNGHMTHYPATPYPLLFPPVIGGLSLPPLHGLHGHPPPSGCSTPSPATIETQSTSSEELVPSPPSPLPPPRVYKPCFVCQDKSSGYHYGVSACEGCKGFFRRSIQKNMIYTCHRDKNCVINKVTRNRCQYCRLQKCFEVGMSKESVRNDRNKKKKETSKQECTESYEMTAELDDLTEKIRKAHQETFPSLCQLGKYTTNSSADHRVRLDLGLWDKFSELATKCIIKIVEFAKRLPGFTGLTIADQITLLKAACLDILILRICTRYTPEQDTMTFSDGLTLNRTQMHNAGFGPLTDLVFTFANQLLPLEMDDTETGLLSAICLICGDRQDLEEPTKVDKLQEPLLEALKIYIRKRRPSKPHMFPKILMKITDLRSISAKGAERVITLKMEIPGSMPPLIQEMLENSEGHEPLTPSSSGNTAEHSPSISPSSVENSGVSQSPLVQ
Outline: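 Induction of reporter mRNA from a chimeric RARb-Gal4 construct was measured by RT-PCR, FAM labelling, HpaI digestion and capillary electrophoresis. Measurements followed 24 h compound treatment of transiently transfected human HepG2 liver cells, with DMSO as baseline.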

Measured: AC50

COc1cc2c(c(OC)c1OC)-c1ccc(OC)c(=O)cc1[C@@H](NC(C)=O)CC2
inactive: [1] | [3] | [4] | [5]
active: [2] 0.148 µM

CC(C)CC(C)O (stereo not drawn)
inactive: [1] | [6] | [2]

CCCCOC(=O)c1ccccc1
inactive: [7] | [1] | [2] | [3] | [4]

FC(F)C(F)(F)COCC1CO1 (stereo not drawn)
inactive: [7] | [1] | [2] | [3] | [8]

O=C1CN(N=Cc2ccc([N+](=O)[O-])o2)C(=O)N1
inactive: [7] | [1] | [3] | [4]
active: [2] 13.6 µM

OC(Cn1cncn1)(Cn1cncn1)c1ccc(F)cc1F
inactive: [1] | [2] | [4]

CC[C@H](C)C(=O)O[C@H]1C[C@H](O)C=C2C=C[C@H](C)[C@H](CC[C@@H](O)C[C@@H](O)CC(=O)O)[C@H]21
inactive: [1] | [2] | [5]

OC[C@H]1O[C@@H]2O[C@H]3[C@H](O)[C@@H](O)[C@@H](O[C@H]4[C@H](O)[C@@H](O)[C@@H](O[C@H]5[C@H](O)[C@@H](O)[C@@H](O[C@H]6[C@H](O)[C@@H](O)[C@@H](O[C@H]7[C@H](O)[C@@H](O)[C@@H](O[C@H]1[C@H](O)[C@H]2O)O[C@@H]7CO)O[C@@H]6CO)O[C@@H]5CO)O[C@@H]4CO)O[C@@H]3CO
inactive: [1] | [6] | [2] | [5] | [8]

OCCOCCOCCO
inactive: [1] | [2] | [3]

CCCc1ccccc1
inactive: [7] | [1] | [2] | [3]

CCOc1ccc2[nH]cc(C(=O)NCc3ccccc3)c(=O)c2n1
active: [4] 13 µM
inactive: [7] | [1] | [2] | [3]

OC[C@H]1O[C@@](CO)(O[C@H]2O[C@H](CO)[C@@H](O)[C@H](O)[C@H]2O)[C@@H](O)[C@@H]1O
inactive: [1] | [9] | [2] | [3] | [8]

COCc1nnc(-c2ccc[n+]([O-])c2)n1-c1c(Cl)c(Cl)cc2[nH]c(=O)c(=O)[nH]c12
inactive: [1] | [2] | [4]

NC(=O)N1c2ccccc2C=Cc2ccccc21
not listed: [7] | [8]
inactive: all other assays above

O=C(O)[C@H](O)[C@@H](O)C(=O)O
inactive: [7] | [1] | [2] | [3] | [8]

NC(N)=O
inactive: [7] | [1] | [2]

CCCCCCCCN(C)C
inactive: [1] | [2] | [4] | [5]

CCOC(N)=O
inactive: [7] | [1] | [2] | [8]

CCCCCOC(C)=O
active: [2] 20.8 µM
inactive: [7] | [1] | [8]

CCc1cccc(CC)c1N
inactive: [7] | [1] | [2] | [4]

CCCOc1ccc(S(=O)(=O)N2CCN(CC)CC2)cc1-c1nc2c(CC)n(Cc3ccccn3)nc2c(=O)[nH]1
active: [3] 7.76 µM | [4] 1.17 µM
inactive: [7] | [1] | [2] | [5]

NC(=O)NN=Cc1ccc([N+](=O)[O-])o1
inactive: [1] | [2] | [3]

Nc1ccn([C@@H]2O[C@H](CO)[C@@H](O)[C@@H]2O)c(=O)n1
inactive: [7] | [1] | [5]
active: [2] 0.519 µM

c1ccc(C(O[C@@H]2CCCN(CCc3ccc4c(c3)OCO4)C2)c2ccccc2)cc1
active: [2] 28.5 µM | [3] 20.7 µM | [4] 0.916 µM
inactive: [7] | [1]

CCCCCCOC(=O)CC(CC(=O)OCCCCCC)(OC(=O)CCC)C(=O)OCCCCCC
inactive: [1] | [2] | [3] | [4] | [8]

C=CN1CCCC1=O
inactive: [1] | [2]

CC(C)C(=O)Nc1ccc([N+](=O)[O-])c(C(F)(F)F)c1
inactive: [1] | [2]
active: [3] 49 µM | [4] 6.92 µM

COS(C)(=O)=O
inactive: [1] | [2] | [3] | [8]
